According to PubChem BioAssay (NCI):
Compounds without any hit were thinned out: in the full panel of roughly 83,000, 20% have a hit.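 In brief: 96-well plates, 48 h treatment, single concentration, percent growth endpoint.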 The source made the active and inactive calls. How the source made its calls: active means growth percent below 10; inactive means the rest.

Each compound was assayed on SK-MEL-28 melanoma (assay: NCI-60 one-dose screen, 48 h (100 = growth as untreated, 0 = no growth, -100 = all killed)). Settings: 10 µM unless noted.
O=C(Nc1ccc(CN2CCOCC2)c(C(F)(F)F)c1)c1nc2ccc3[nH]ncc3c2c2c1CCCC2 was tested, and the growth was 103% (inactive). In the case of CC(C)[C@H]1CCC2=C3CC[C@]45OC(=O)[C@@]6(CCC(C)(C)C[C@H]64)CC[C@@]5(C)[C@]3(C)CC[C@@]21C, the growth is reported as 87.4% [100 µM] (inactive). Cc1ccc2c(c1)/C(=N\N=C/c1cn(C(C)C)c3ccccc13)C(=O)N2 was tested, and the growth was 73.4% (inactive). For COc1ccc(C(=O)c2nccc3cc(OC)c(OC)cc23)cc1OC, the growth was 90.7% (inactive). With Nc1cc(C(=O)O)[nH]c(=S)n1 the growth was 96.7% (inactive). For CC1(C)CC[C@]2(C(=O)O)CC[C@]3(C)C(=CC[C@@H]4[C@@]5(C)C/C(=C/c6cccnc6)[C@H](O)C(C)(C)[C@@H]5CC[C@]43C)[C@@H]2C1, the growth was -35.3% [100 µM] (active). With ClC1=C(Cl)C(Cl)=C(Cl)C1=Cc1ccccc1 the growth was -87.5% (active). With CCCCC(CCCCCC(CCCC)C1NC(C)Cc2cc(OC)c(OC)cc21)C1NC(C)Cc2cc(OC)c(OC)cc21 (stereo not drawn) the growth was -98% (active). With COc1ccccc1S(=O)Nc1ccccc1 (stereo not drawn) the growth was 114% (inactive). With Cc1cnc(N)nc1OCC(C)(C)CNC(=O)c1cccc(-c2ccc(S(=O)(=O)Nc3ccc4c(c3)N(C(=O)C3CC3)CCC4)cc2)c1 the growth was 82.4% (inactive). In the case of C=C(C)[C@@H]1CC[C@]2(COC(=O)c3ccccc3C(=O)O)CC[C@]3(C)[C@H](CC[C@@H]4[C@@]5(C)CC[C@H](OC(=O)c6ccccc6C(=O)O)C(C)(C)[C@@H]5CC[C@]43C)[C@@H]12, the growth is reported as 31.3% [100 µM] (inactive). Cc1cc(N2CCCCCC2)nc(N2CCN(CC(=O)Nc3ccc4c(ccn4Cc4ccccc4)c3)CC2)n1 was tested, and the growth was 51.8% (inactive). In the case of CC1(C)C(=O)/C(=C\c2cccnc2)C[C@]2(C)[C@H]3CC[C@@H]4[C@H]5[C@H](C(=O)/C=C/c6cccnc6)CC[C@]5(C(=O)O)CC[C@@]4(C)[C@]3(C)CC[C@@H]12, the growth is reported as -71.7% [100 µM] (active). CCN(CC)CCSC(=O)C(O)(c1ccccc1)C1CCCC1 (stereo not drawn) was tested, and the growth was 87% (inactive). With O=C(NNc1ccc(-c2ccccc2)nn1)c1ccccc1 the growth was 105% (inactive). In the case of Cc1cc2c(C(C)C)c(O)c(O)c(C=NCc3ccoc3)c2c(O)c1-c1c(C)cc2c(C(C)C)c(O)c(O)c(C=NCc3ccco3)c2c1O, the growth is reported as 70.3% (inactive). In the case of c1ccc(-c2nnc(-c3c[nH]c4ncccc34)s2)cc1, the growth is reported as 99.6% (inactive). Cc1ccc(-c2cc(-c3ccc(C)cc3)nc(NCCNc3ccnc4cc(Cl)ccc34)n2)cc1 was tested, and the growth was -83.6% (active). For Cn1cc(-c2noc(C(=O)c3cn(C)c4ncccc34)n2)c2ccccc21, the growth was 100% (inactive). With Cc1cc(NN=C(c2ccc(O)cc2)c2ccc(O)cc2)c([N+](=O)[O-])cc1[N+](=O)[O-] the growth was 61.6% (inactive). In the case of O=C(C[n+]1ccn(CC(OCc2ccc(Cl)cc2Cl)c2ccc(Cl)cc2Cl)c1)c1ccc(F)cc1 (stereo not drawn), the growth is reported as -95.5% (active). For COc1cc(-c2nc(SCCC(C)C)nc(Nc3ccc(S(N)(=O)=O)cc3)c2C#N)cc(OC)c1OC, the growth was 59.1% (inactive). With CC(C)=CCC[C@](C)(O)[C@H]1CC[C@]2(C)[C@@H]1CC[C@@H]1[C@@]3(C)CC[C@H](OC(=O)CCC(=O)O)C(C)(C)[C@@H]3CC[C@]12C the growth was -46% [100 µM] (active). With C=C(C)[C@@H]1CC[C@]2(C)[C@H](CC[C@@H]3[C@@H]([C@@](C)(O)CCC=C(C)C)CC[C@]32C)[C@@]1(C)CCC(=O)O the growth was -83% [100 µM] (active). In the case of O=C(CCN1CCCCC1)c1ccc2ccccc2c1, the growth is reported as 112% (inactive). For O=C(N/N=C/c1c(Cl)cccc1Cl)c1cccc(Nc2ccnc(C(F)(F)F)c2)c1, the growth was 99.3% (inactive). CCc1ccc(C2=C/C(=C/c3ccccc3)C(=O)N2CCc2ccc(S(N)(=O)=O)cc2)cc1 was tested, and the growth was 105% (inactive). COc1cc2c(cc1OCCCCCOc1ccc(-n3c(C)nc4ccccc4c3=O)cc1)N=C[C@@H]1CCCN1C2=O was tested, and the growth was -66.8% (active). In the case of CCN(CCO)CCC(=O)c1ccc([N+](=O)[O-])cc1, the growth is reported as 117% (inactive). In the case of COc1c(B(O)O)cccc1-c1nc2ccc3[nH]ncc3c2c2c1CCC2, the growth is reported as 86.3% (inactive). For Cc1ccc(-c2cc(O)c(-c3ccc(C)cc3C)cc2O)c(C)c1, the growth was 85.2% (inactive). With C=C(C)[C@@H]1CC[C@]2(c3ncc(C)o3)CC[C@]3(C)[C@H](CC[C@@H]4[C@@](C)(CCC#N)[C@H](C(=C)C)CC[C@]43C)[C@@H]12 the growth was -89.1% [100 µM] (active). Nc1nc(Nc2ccccc2)c2ncn(Cc3ccc4c(c3)OCO4)c2n1 was tested, and the growth was 63.5% (inactive). With CC(=O)OC[C@]12CC[C@@H](C(=O)CBr)[C@@H]1[C@H]1CC[C@@H]3[C@@]4(C)CCCNC(C)(C)[C@@H]4CC[C@@]3(C)[C@]1(C)CC2 the growth was -86.7% [100 µM] (active). In the case of C[C@@H]1C[C@H]2C(=O)O[C@@H](C)[C@H](NC(=O)[C@H](Cc3cc(F)cc(F)c3)NC(=O)Nc3ccc(Cl)cc3F)C(=O)N3C[C@H](O)C[C@H]3C(=O)N3CCN(C)C[C@H]3C(=O)N[C@@H](C)C(=O)N2C1, the growth is reported as 41.3% (inactive). With COC(=O)C(=Cc1ccccc1[N+](=O)[O-])C(=O)OC the growth was 36.4% (inactive). For CC1Cc2c(Cl)ncnc2N(C)c2ccc(Cl)cc21 (stereo not drawn), the growth was 20.6% (inactive). In the case of CC1(C(=O)O)CCC(N)(C(=O)O)C1(C)C (stereo not drawn), the growth is reported as 109% (inactive).
